According to PubChem BioAssay (EPA / NIEHS):
Results filed as inconclusive are left out. Activity calls are given as the source filed them. How the source made its calls, unless noted: active means hit-call score of the fitted dose curve at least 0.9, where 1 is the maximum; inconclusive means response in the unintended direction; inactive means score below 0.9.

Columns and labels:
[1] = TOX21_p53_BLA_p2_viability: Viability Assessment in the Tox21 HCT-116 p53 Agonism Beta-lactamase Assay, Phase 2 (AID 2283591);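 further: compound exposure lasted 16 h at 37 °C; actives lower the ATP signal meaning cytotoxicity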
Method in brief: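 Cytotoxicity readout: CellTiter-Glo ATP luminescence, 30 min at room temperature, after the beta-lactamase read. Cells were HCT116 exposed 16 h at 37C to compounds pin-transferred at 217-fold dilution from DMSO stocks.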

[2] = biological target: Cellular tumor antigen p53 (Homo sapiens) (UniProt P04637); assay: TOX21_p53_BLA_p2_ratio: Tox21 HCT-116 p53 Agonism Beta-lactamase Assay, Ratio, Phase 2 (AID 2283592)
Method in brief: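 HCT116 p53-bla; 4000 cells/well; 5 h pre-incubation; cpd in DMSO, 217-fold dilution; 16 h 37C/5% CO2; CCF4-AM 2 h RT; Ex 405, Em 460/530 ratio; DMSO = baseline; positive fitting direction.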

[3] = TOX21_p53_BLA_p3_viability: Viability Assessment in the Tox21 HCT-116 p53 Agonism Beta-lactamase Assay, Phase 3 (AID 2283593);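 further: cells exposed to compound for 16 h before reading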
Method in brief: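 Cellular ATP was quantified by CellTiter-Glo luminescence, read after 30 min at room temperature. Beforehand, HCT116 cells (4000/well) received compound 5 h post-seeding, 217-fold diluted from DMSO, then incubated 16 h at 37C.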

[4] = TOX21_p53_BLA_p4_viability: Viability Assessment in the Tox21 HCT-116 p53 Agonism Beta-lactamase Assay, Phase 4 (AID 2283597);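 further: hits lower the luminescence signal meaning cytotoxicity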
Method in brief: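 Cells plated, 5 h pre-incubation; DMSO compounds pinned (217-fold dilution); 16 h, 37C/5% CO2; CCF4-AM 2 h RT; CellTiter-Glo 30 min RT; luminescence read.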

[5] = TOX21_p53_BLA_p5_viability: Viability Assessment in the Tox21 HCT-116 p53 Agonism Beta-lactamase Assay, Phase 5 (AID 2283600)
Method in brief: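 4000 cells/well; 5 h pre-incubation; DMSO compounds pin-transferred, 217-fold dilution; 16 h, 37C/5% CO2; CCF4-AM 2 h RT; CellTiter-Glo 30 min RT; luminescence.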

[6] = biological target: Cellular tumor antigen p53 (Homo sapiens) (UniProt P04637); assay: TOX21_p53_BLA_p4_ratio: Tox21 HCT-116 p53 Agonism Beta-lactamase Assay, Ratio, Phase 4 (AID 2283601)
Method in brief: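 Signal is the blue/green (460nm/530nm) ratio of cleaved versus uncleaved CCF4-AM substrate, read after 2 h substrate loading. Cells were HCT116 carrying the p53-responsive beta-lactamase reporter, dosed 16 h at 37C, 5% CO2; CellTiter-Glo measured in parallel.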

[7] = ACEA_ER_AUC_viability: ACEA Biosciences xCELLigence Real-Time Cell Analysis on Estrogen Receptor Agonism for Viability (AID 2283782);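 further: continuous compound exposure with impedance area under curve over 80 h; hit means loss of impedance signal meaning reduced cell growth or viability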
Method in brief: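 T-47D; phenol red-free RPMI1640 + 10% CS-FBS; 8 conc., 1:4 serial, max 100 uM final, ≤0.5% DMSO; n = 2; continuous exposure; impedance monitored to 80 h post-dose; AUC vs DMSO.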

[8] = CCTE_Harrill_HTTr_Viability_MCF7: CCTE's 6-hour Cell Viability Assessment for the High-Throughput Transcriptomics (HTTr) Platform, in MCF-7 cells cultured in DMEM + 10% fetal bovine serum, Harrill Lab (AID 2284010; active means hit-call score of the fitted dose curve at least 0.9, where 1 is the maximum; inactive means score below 0.9)
Method in brief: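 Viability measured through PI dye exclusion by high-content imaging at 6 h post-dosing.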

[9] = CCTE_Harrill_HTTr_Apoptosis_MCF7: CCTE's 6-hour Apoptosis Assessment for the High-Throughput Transcriptomics (HTTr) Platform, in MCF-7 cells cultured in DMEM + 10% fetal bovine serum, Harrill Lab (AID 2284011; active means hit-call score of the fitted dose curve at least 0.9, where 1 is the maximum; inactive means score below 0.9)
Method in brief: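 MCF-7 (DMEM + 10% FBS), 384-well; 8-pt dilution series, 6 h chemical exposure; caspase-3/7 activation via CellEvent Caspase 3/7 Green, HCI; bidirectional fit vs DMSO.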

[10] = biological target: Cellular tumor antigen p53 (Homo sapiens) (UniProt P04637); assay: TOX21_p53_BLA_p5_ratio: Tox21 HCT-116 p53 Agonism Beta-lactamase Assay, Ratio, Phase 5 (AID 2283599)
Method in brief: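 Beta-lactamase reporter ratio (blue 460 nm over green 530 nm, 405 nm excitation) after 2 h CCF4-AM loading, in HCT-116 cells exposed 16 h at 37 C to compounds pinned at 217-fold dilution. Increases relative to DMSO baseline scored.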

[11] = CCTE_Harrill_HTTr_CellCount_MCF7: CCTE's Cell Proliferation Assessment for the High-Throughput Transcriptomics (HTTr) Platform, Harrill Lab (AID 2284012);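 further: count of Hoechst-stained nuclei per well by high-content imaging in MCF-7 cells; cells exposed to compound for six hours; intended direction is loss of nuclei count meaning fewer cells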
Method in brief: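 Nuclei counting (Hoechst, high content imaging) in MCF-7 after a 6 h treatment at eight concentrations. Activity fitted bidirectionally, DMSO as negative control.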

[12] = CCTE_Shafer_MEA_dev_firing_rate_mean: CCTE's Neural Network Formation Assay for Mean Firing Rate, Shafer Lab (AID 2284031; active means hit-call score of the fitted dose curve at least 0.9, where 1 is the maximum; inactive means score below 0.9)
Method in brief: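 Developing rat cortical networks on MEA plates undergo 12-day compound exposure. Firing frequency, averaged across active electrodes, is integrated as area under the curve over four recording days, referenced to DMSO.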

[13] = CCTE_Shafer_MEA_dev_per_burst_spike_percent: CCTE's Neural Network Formation Assay for Percent of Spikes in a Burst, Shafer Lab (AID 2284032; active means hit-call score of the fitted dose curve at least 0.9, where 1 is the maximum; inactive means score below 0.9;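 further: fitted as a decrease in burst spike percentage below DMSO baseline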)
Method in brief: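 Rat primary cortical neurons on 16-electrode MEA wells, dosed from plating day 0 for 12 days with renewal on DIV 5 and 9; spikes-in-bursts percentage averaged over bursting electrodes, collapsed as AUC across days 5, 7, 9, 12; loss direction versus DMSO.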

[14] = CCTE_Shafer_MEA_dev_active_electrodes_number: CCTE's Neural Network Formation Assay for Number of Active Electrodes, Shafer Lab (AID 2284040)
Method in brief: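 Rat cortical primary cultures, 1.5 x 10^5 cells/well, PEI-coated MEA, laminin drop. Continuous exposure DIV 0–12; full media/compound change DIV 5, 9. Readout: electrodes with mean firing ≥5 spikes/min; AUC across days; loss vs DMSO.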

[15] = CCTE_Shafer_MEA_dev_burst_rate: CCTE's Neural Network Formation Assay for Burst Rate, Shafer Lab (AID 2284042; active means hit-call score of the fitted dose curve at least 0.9, where 1 is the maximum; inactive means score below 0.9)
Method in brief: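 Primary rat cortical neurons on PEI-coated 48-well MEA plates (laminin added with cells at plating) (16 electrodes/well), exposed from plating to day 12, dosing renewed at DIV 5 and 9. Burst rate averaged over active electrodes, recorded DIV 5, 7, 9, 12, summarized as AUC; loss versus DMSO.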

[16] = CCTE_Shafer_MEA_dev_bursting_electrodes_number: CCTE's Neural Network Formation Assay for Number of Bursting Electrodes, Shafer Lab (AID 2284043);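 further: potency is for loss of bursting electrodes relative to DMSO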
Method in brief: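 Read-out is the per-well number of electrodes bursting at least once every 2 minutes, recorded on days 5, 7, 9 and 12 and collapsed by trapezoidal area under the curve. Cultures were primary rat cortical neurons on MEA plates, treated continuously from plating.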

[17] = CCTE_Shafer_MEA_dev_per_burst_interspike_interval: CCTE's Neural Network Formation Assay for Burst Interspike Interval, Shafer Lab (AID 2284044; active means hit-call score of the fitted dose curve at least 0.9, where 1 is the maximum; inactive means score below 0.9;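 further: mean spike spacing inside bursts as AUC over recordings on days 5 7 9 12; potency for a decrease of within-burst interspike interval below DMSO level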)
Method in brief: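 Neurons from rat cortex plated onto PEI-coated MEA wells with laminin […] at 1.5 x 10^5 cells/well, then treated from day 0. Media and compound fully replaced on DIV 5 and 9. Extracellular spontaneous firing recorded four times; interspike interval per burst summarised as AUC.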

[18] = CCTE_Shafer_MEA_dev_burst_duration_mean: CCTE's Neural Network Formation Assay for Mean Burst Duration, Shafer Lab (AID 2284045; active means hit-call score of the fitted dose curve at least 0.9, where 1 is the maximum; inactive means score below 0.9)
Method in brief: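 Read-out: average first-to-last-spike interval within single-electrode bursts, averaged over bursting electrodes per well, then summarised as area under the curve across days 5, 7, 9 and 12. Developing rat cortical networks were exposed from day 0.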

[19] = CCTE_Shafer_MEA_dev_interburst_interval_mean: CCTE's Neural Network Formation Assay for Mean Interburst Interval, Shafer Lab (AID 2284046; active means hit-call score of the fitted dose curve at least 0.9, where 1 is the maximum; inactive means score below 0.9;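 further: well-mean interburst interval of bursting electrodes as AUC over four recording days; curve fitted for decrease in interburst interval relative to DMSO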)
Method in brief: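 Recordings on days 5, 7, 9 and 12 give well-mean interburst interval across actively bursting electrodes, summarized as area under the curve. Cultures: rat cortical neurons, continuous exposure from day 0, compound renewed at feeds; decrease analyzed versus DMSO.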

[20] = CCTE_Shafer_MEA_dev_inter_network_spike_interval_mean: CCTE's Neural Network Formation Assay for Mean Inter-network Spike Interval, Shafer Lab (AID 2284047; active means hit-call score of the fitted dose curve at least 0.9, where 1 is the maximum; inactive means score below 0.9)
Method in brief: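 Primary rat cortical neurons on 16-electrode MEA wells, exposed from plating day 0 through DIV 12, compound renewed at DIV 5 and 9 media changes. Mean interval between network-spike peaks recorded DIV 5, 7, 9, 12; collapsed as trapezoidal AUC, fitted downward versus DMSO.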

[21] = CCTE_Shafer_MEA_dev_network_spike_number: CCTE's Neural Network Formation Assay for Number of Network Spikes, Shafer Lab (AID 2284048; active means hit-call score of the fitted dose curve at least 0.9, where 1 is the maximum; inactive means score below 0.9;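 further: synchronized bursts across electrodes counted on days 5 7 9 12 and integrated as AUC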)
Method in brief: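 Developing networks of primary rat cortical neurons are treated over 12 days starting at plating, with media and compound fully replaced on DIV 5 and 9. Network spike counts from four recording days are integrated as trapezoidal AUC.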

[22] = CCTE_Shafer_MEA_dev_spike_duration_mean: CCTE's Neural Network Formation Assay for Mean Spike Duration, Shafer Lab (AID 2284051; active means hit-call score of the fitted dose curve at least 0.9, where 1 is the maximum; inactive means score below 0.9;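 further: mean network spike duration pooled as area under curve over DIV 5 to 12 recordings; potency for a decrease in mean network spike duration versus DMSO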)
Method in brief: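 Primary rat cortical neurons on 16-electrode MEA wells (PEI-coated, laminin in plating drop), exposed from plating through DIV 12 with compound renewed at DIV 5 and 9. Mean network-spike duration recorded DIV 5, 7, 9, 12; trapezoidal AUC across days, DMSO baseline.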

[23] = CCTE_Shafer_MEA_dev_network_spike_duration_std: CCTE's Neural Network Formation Assay for Standard Deviation of Network Spike Duration, Shafer Lab (AID 2284052; active means hit-call score of the fitted dose curve at least 0.9, where 1 is the maximum; inactive means score below 0.9;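 further: area under curve of spike duration SD across recording days 5 to 12; hits are decreases in network spike duration SD versus DMSO vehicle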)
Method in brief: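 Primary rat cortical neurons on PEI-coated 16-electrode MEA wells, exposed from plating day 0 through day 12 with compound renewed at DIV 5 and 9. Network spike duration SD recorded on days 5, 7, 9, 12, collapsed as trapezoidal AUC; loss-of-signal fit versus DMSO.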

[24] = CCTE_Shafer_MEA_dev_per_network_spike_spike_number_mean: CCTE's Neural Network Formation Assay for Mean Number of Spikes in a Network Spike, Shafer Lab (AID 2284053; active means hit-call score of the fitted dose curve at least 0.9, where 1 is the maximum; inactive means score below 0.9)
Method in brief: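 Primary rat cortical neurons on 48-well, 16-electrode MEA plates were exposed from plating to DIV 12, with dosing renewed on DIV 5 and 9. Spikes per network spike (0.05 s peak window) were recorded on DIV 5, 7, 9 and 12 and collapsed as trapezoidal AUC versus DMSO.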

[25] = CCTE_Shafer_MEA_dev_per_network_spike_spike_percent: CCTE's Neural Network Formation Assay for Percent of Spikes in a Network Spike, Shafer Lab (AID 2284054; active means hit-call score of the fitted dose curve at least 0.9, where 1 is the maximum; inactive means score below 0.9)
Method in brief: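 Rat primary cortical cultures, 1.5 x 10^5 cells/well on MEA. Continuous compound exposure d0–12, medium/compound renewed DIV 5, 9. Network-spike spike % (0.05 s peak window), AUC over 4 recordings, DMSO baseline.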

[26] = CCTE_Shafer_MEA_dev_LDH: CCTE's Lactate Dehydrogenase Assay for Cytotoxicity in the Neural Network Formation Assay, Shafer Lab (AID 2284068);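 further: exposure for twelve days from plating with re-dosing on DIV 5 and 9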
Method in brief: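 Primary rat cortical neurons were plated on PEI/laminin MEA plates and exposed from day 0 for twelve days, with compound renewed at DIV 5 and 9. Cytotoxicity was determined by spectrophotometric LDH assay relative to DMSO.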

[27] = CCTE_Shafer_MEA_dev_mutual_information_norm: CCTE's Neural Network Formation Assay for Mutual Information Normalization, Shafer Lab (AID 2284091; active means hit-call score of the fitted dose curve at least 0.9, where 1 is the maximum; inactive means score below 0.9)
Method in brief: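 Developing rat cortical networks on 16-electrode MEA wells are treated throughout formation (DIV 0–12). Shared electrode information is recorded four times, converted to area-under-curve, and fitted for decreases against DMSO vehicle.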

[28] = CCTE_Shafer_MEA_dev_correlation_coefficient_mean: CCTE's Neural Network Formation Assay for Mean Correlation Coefficient, Shafer Lab (AID 2284093; active means hit-call score of the fitted dose curve at least 0.9, where 1 is the maximum; inactive means score below 0.9;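 further: well mean pairwise spike train correlation integrated as AUC over recording days 5 to 12; potency fitted for loss of correlation relative to DMSO vehicle wells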)
Method in brief: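 Spontaneous activity recorded on days 5, 7, 9 and 12 post-plating; pairwise spike correlations are averaged across active electrodes and collapsed to an area-under-curve. Rat cortical cultures are dosed from plating through 12 days, with compound renewed at media changes.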

[29] = TAMU_PeakParms_SingleDonor1434_Chronotropy: Texas A&M University (TAMU) 1.5-hr Human Induced Pluripotent Stem Cell (iPSC)-derived Cardiomyocytes Calcium (Ca+2) Flux Assay for Cardiotoxicity: Chronotropy (changes in peak frequency) (AID 2284217; active means hit-call score of the fitted dose curve at least 0.9, where 1 is the maximum; inactive means score below 0.9); settings: actives raise or lower the signal
Method in brief: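 iPSC-derived cardiomyocytes (single donor 1434) dosed at 0.2, 1, 10 and 100 uM in 0.5% DMSO for 1.5 h at 37C; Ca2+ dye fluorescence gave average beat frequency. Zero-beat points removed; bidirectional fit versus DMSO, POD as EC05.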

[30] = TAMU_PeakParms_SingleDonor1434_Asystole: Texas A&M University (TAMU) 1.5-hr Human Induced Pluripotent Stem Cell (iPSC)-derived Cardiomyocytes Calcium (Ca+2) Flux Assay for Cardiotoxicity: Asystole (quiescence of beating) (AID 2284328)
Method in brief: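 Average Ca2+-flux peak frequency (beats/s) was recorded in single-donor iPSC-derived cardiomyocytes after 90 min exposure (0.2–100 uM final, 0.5% DMSO). Asystole POD set as EC95 against DMSO, no preprocessing.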

Measured: AC50

Chain of Cellular tumor antigen p53 (Homo sapiens) (P04637 whole entry, looked up): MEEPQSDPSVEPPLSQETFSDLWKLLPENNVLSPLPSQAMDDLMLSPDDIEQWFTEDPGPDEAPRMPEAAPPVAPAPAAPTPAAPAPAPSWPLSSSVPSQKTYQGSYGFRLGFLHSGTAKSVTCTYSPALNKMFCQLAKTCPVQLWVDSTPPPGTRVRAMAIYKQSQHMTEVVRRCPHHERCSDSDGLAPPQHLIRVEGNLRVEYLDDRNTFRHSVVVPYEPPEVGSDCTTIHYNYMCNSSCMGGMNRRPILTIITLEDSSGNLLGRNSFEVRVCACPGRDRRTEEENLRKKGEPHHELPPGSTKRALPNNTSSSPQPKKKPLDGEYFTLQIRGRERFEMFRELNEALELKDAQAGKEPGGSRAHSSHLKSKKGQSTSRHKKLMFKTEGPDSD

CCOC(=O)[C@H](CCc1ccccc1)N[C@@H](C)C(=O)N(CC(=O)O)C1Cc2ccccc2C1
inactive: [1] | [2] | [3] | [5] | [6]
active: [4] 7.13 µM

CCOC(C)(C)C
inactive: [1] | [2] | [3] | [4] | [5] | [6]

CCN1CCN(c2cc(-c3ccc(F)cc3)c3c(n2)CCCCCC3)CC1
inactive: [1] | [2] | [3] | [4] | [5] | [6]

O=C(O)CCCc1c[nH]c2ccccc12
inactive: [1] | [2] | [3] | [4] | [5] | [6] | [7] | [8] | [9]

Cc1cc(O)cc2c1O[C@](C)(CCC[C@H](C)CCC[C@H](C)CCCC(C)C)CC2
inactive: [1] | [2] | [3] | [10] | [5] | [6]

NCCc1cnc[nH]1
inactive: [1] | [2] | [3] | [10] | [5] | [6]

O=C(O)c1ccccc1S
inactive: [1] | [2] | [3] | [10]

CNCC(O)c1ccc(OC(=O)C(C)(C)C)c(OC(=O)C(C)(C)C)c1 (stereo not given)
inactive: [1] | [2] | [3] | [4] | [5] | [6]

CCC(=O)OCC(=O)[C@@]1(OC(=O)CC)[C@H](C)C[C@H]2[C@H]3[C@H]([C@@H](O)C[C@@]21C)[C@@]1(C)C=CC(=O)C=C1C[C@H]3Cl
inactive: [1] | [2] | [3] | [10] | [5] | [6]

c1ccc2cc3c4ccccc4c4ccccc4c3cc2c1
active: [13] 1.97 µM | [16] 3.01 µM | [17] 1.97 µM | [22] 2.97 µM | [25] 3.23 µM | [26] 2.33 µM | [28] 3.22 µM | [29] 0.71 µM
not listed: [4] | [6] | [7] | [10]
inactive: all other assays above

OC[C@H](Cc1cccc(O)c1)[C@H](CO)Cc1cccc(O)c1
inactive: [1] | [2] | [3] | [5]
